Consider 13 molecules from PubChem BioAssay AID1345085 (National Center for Advancing Translational Sciences (NCATS), 2018).

Records with an inconclusive call do not appear. Active and inactive are the calls of the source. The call rests on the fitted dose curve; in most records, active means well fitted cell-killing curve with a large enough effect; inconclusive means small, poorly fitted or top-dose-only effect, or effect the other way; inactive means no such curve, though single readings can be large or run the other way.
On the % scale 0 is the no-effect control and ±100 the full control effect; potency means the concentration at half of the fitted maximal effect.

For the experiment, the system named is Es-2. Description: Confirmatory qHTS for gynecologic anti-cancer compounds from libraries of approved drugs and bioactive compounds. Further: nearly all actives have a fitted effect of over 55% in size. The note with it: gynecologic cancer cell panel viability, ATPlite luminescence, 48 h; series mostly up to 57.6 µM; activity change, negative = viability loss: at the top concentration. In a few lines: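 Viability is measured as ATP-dependent luciferase light using ATPlite, read 15 min after reagent addition at room temperature. Compounds, in DMSO, span 57.5 uM down to 0.977 nM over 11 threefold steps for 48 h.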
A general note: In qHTS, concentration-response curves come from the screen itself.
For the molecule `Cc1cc(Nc2cc(N3CCN(C)CC3)nc(/C=C/c3ccccc3)n2)n[nH]1`, the Potency was 24.3 µM (active).

On to `Cc1nc(N)ncc1-c1nc(N2CCOCC2)c2sc(C(C)(C)O)cc2n1`, for which the “activity change, negative = viability loss” value was -16.4% (inactive).

`COc1ccc2cc3[n+](cc2c1OC)CCc1cc2c(cc1-3)OCO2`: the “activity change, negative = viability loss” value was -17.3% (inactive).

On to `Cc1csc(NC(=O)c2sc3nc4c(c(C(F)(F)F)c3c2N)CCC4)n1`, for which the Potency is 2.17 µM (active).

On to `Cn1cc(-c2[nH]c3cc(NC(=O)[C@H](N)C4CCCCC4)cc4c3c2C=NNC4=O)cn1`, for which the Potency is 6.85 µM (active).

`CCN(CC)CCCC(C)Nc1ccnc2cc(Cl)ccc12` (stereo not drawn): the “activity change, negative = viability loss” value is -3.69% [at 19.5 µM] (inactive).

In the case of `O=C1Cc2cc(CCN3CCN(c4nsc5ccccc45)CC3)c(Cl)cc2N1`, the “activity change, negative = viability loss” value is 12.2% (inactive).

In the case of `CC(C)n1nc(-c2cc3cc(O)ccc3[nH]2)c2c(N)ncnc21`, the Potency is 4.85 µM (active).

For the molecule `Nc1ncn([C@@H]2O[C@H](CO)[C@@H](O)[C@H]2O)c(=O)n1`, the Potency is 12.2 µM (active).

Consider `CC(C)[C@@H](CS(=O)(=O)C(C)C)N1C(=O)[C@@](C)(CC(=O)O)C[C@H](c2cccc(Cl)c2)[C@H]1c1ccc(Cl)cc1`, for which the “activity change, negative = viability loss” value is 20.7% (inactive).

As to `COc1cc(Nc2ncc3c(n2)-c2ccc(Cl)cc2C(c2c(F)cccc2OC)=NC3)ccc1C(=O)O`, the “activity change, negative = viability loss” value was 22.5% (inactive).

Take `CN(NC(=O)CC(=O)NN(C)C(=S)c1ccccc1)C(=S)c1ccccc1`: the Potency is 0.611 µM (active).

`CC(=O)O[C@H]1C(=O)[C@@]2(C)[C@H]([C@H](OC(=O)c3ccccc3)[C@]3(O)C[C@H](OC(=O)[C@H](O)[C@@H](NC(=O)c4ccccc4)c4ccccc4)C(C)=C1C3(C)C)[C@]1(OC(C)=O)CO[C@@H]1C[C@@H]2O`: the Potency was 0.0819 µM (active).
